HSP90 refold inh = inhibitors of HSP90 luciferase refolding in rabbit reticulocyte lysate. hit rate 0.91% among 290,000. luciferase refolding luminescence, 3 h. inhibition, % at 5.6 µM;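 active = inhibition above the screen-wide mean plus 3 SD, computed separately per campaign, cut at about 16% in these data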;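 note: inhibitors lower the luminescence because luciferase stays unfolded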
CF NFkB inh = blocks PAF-induced NF-kB reporter in cystic fibrosis cells | inhibition, % at 5 µM | KKLEB NF-kB-GFP reporter, GFP fluorescence overnight | hit rate 0.86% among 360,000;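 active = at least 50% inhibition at 5 µM, scaled per plate between neutral and stimulator controls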;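 note: PAF is a Pseudomonas aeruginosa culture filtrate used as stimulus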
LGR2 inh = inhibitors of bursicon-induced Drosophila LGR2 receptor cAMP signaling. HEK293 LGR2, CRE-luciferase, bursicon-stimulated, 4 h. inhibition, % at 9.99 µM. hit rate 0.35% among 380,000. AID 720647;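 active = drop in luminescence signal, shown as inhibition above about 50% in the replicate tests, limit read from the data, passing the limit was not always enough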;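 note: agonist challenge used bursicon conditioned medium at about half maximal strength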
Mdm2 MdmX PPI = inhibitors of human Mdm2/MdmX interaction; O15151+Q00987; SaOS-2 split-luciferase Mdm2/MdmX complementation, luminescence; inhibition, % at 8 µM; hit rate 3% among 330,000; AID 485346;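 active = inhibition of at least 50% at 8 µM in the primary screen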
Target sequence (O15151 whole entry, looked up): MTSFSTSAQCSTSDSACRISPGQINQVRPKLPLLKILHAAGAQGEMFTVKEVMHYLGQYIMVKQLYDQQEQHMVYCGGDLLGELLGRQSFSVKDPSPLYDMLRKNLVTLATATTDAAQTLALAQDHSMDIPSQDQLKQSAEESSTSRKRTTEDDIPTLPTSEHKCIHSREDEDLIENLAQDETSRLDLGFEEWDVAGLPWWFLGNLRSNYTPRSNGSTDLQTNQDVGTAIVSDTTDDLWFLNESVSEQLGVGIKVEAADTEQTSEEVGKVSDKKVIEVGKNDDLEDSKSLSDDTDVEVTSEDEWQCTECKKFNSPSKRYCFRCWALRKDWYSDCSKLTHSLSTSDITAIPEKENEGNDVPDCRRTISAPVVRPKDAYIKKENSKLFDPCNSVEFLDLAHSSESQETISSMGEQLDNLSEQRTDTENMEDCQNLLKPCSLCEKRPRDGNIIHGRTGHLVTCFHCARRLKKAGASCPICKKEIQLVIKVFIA
Target sequence (Q00987 whole entry, looked up): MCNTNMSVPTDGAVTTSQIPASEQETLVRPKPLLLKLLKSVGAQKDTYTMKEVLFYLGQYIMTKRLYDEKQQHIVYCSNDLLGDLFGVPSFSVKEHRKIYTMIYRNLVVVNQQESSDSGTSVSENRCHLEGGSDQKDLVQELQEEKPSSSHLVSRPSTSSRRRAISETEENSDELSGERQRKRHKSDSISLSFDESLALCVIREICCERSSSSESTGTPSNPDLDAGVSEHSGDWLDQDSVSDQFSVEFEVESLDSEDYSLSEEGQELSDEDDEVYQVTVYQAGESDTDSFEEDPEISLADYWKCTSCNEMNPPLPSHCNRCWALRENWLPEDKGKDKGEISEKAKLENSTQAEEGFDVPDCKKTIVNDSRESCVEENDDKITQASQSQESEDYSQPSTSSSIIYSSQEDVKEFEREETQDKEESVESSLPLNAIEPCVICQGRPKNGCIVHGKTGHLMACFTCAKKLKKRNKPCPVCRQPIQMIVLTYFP
KKLEB tox = reduces viability of KKLEB cystic fibrosis airway cells; KKLEB CF airway cells viability, ATPlite luminescence, overnight; hits give low values; cells stimulated with P. aeruginosa culture filtrate; hit rate 0.36% among 360,000; AID 602141; activity change (cytotoxicity), % at 5 µM;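 active = corrected activity change at or below -50% at 5 µM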
Peg3 promoter = inhibitors of Peg3 promoter; HeLa PEG-Prom luciferase reporter, luminescence, overnight; inhibition, % at 20 µM; hit rate 1.7% among 360,000;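 active = inhibition of at least 50% at 20 µM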
Of the large screens only hits and unclear results are named; the others gave an inactive call. Rows were chosen to be rich in hits. Some 3.6% of all compounds tested hit in one or more screens of this group.

O=C(O)[C@H]1[C@H](CO)[C@H]2Cn3c(ccc(-c4cncnc4)c3=O)[C@@H]1N2C(=O)NC1CCCC1	none (no result: HSP90 refold inh, CF NFkB inh, Mdm2 MdmX PPI, KKLEB tox, Peg3 promoter)
O=C(Cc1ccccc1)N1C[C@H]2[C@@H](c3ccccc31)[C@@H](CO)N2Cc1ccccc1	none (no result: HSP90 refold inh, CF NFkB inh, Mdm2 MdmX PPI, KKLEB tox, Peg3 promoter)
CC(C)OC(=O)c1c(N)n(CC2CCCO2)c2nc3ccccc3nc12 (centres undefined)	HSP90 refold inh 16 (no result: LGR2 inh)
COC(=O)[C@@H]1[C@@H](CO)[C@@H]2Cn3c(ccc(C4=CCCCC4)c3=O)[C@H]1N2C(=O)Cc1ccccn1	none (no result: HSP90 refold inh, CF NFkB inh, Mdm2 MdmX PPI, KKLEB tox, Peg3 promoter)
CCOC(=O)[C@]12Cc3cc(OC)ccc3[C@H]1N(C1CCCCC1)C(=O)c1cc(OC)ccc12	LGR2 inh 51 (no result: HSP90 refold inh, CF NFkB inh, Mdm2 MdmX PPI, KKLEB tox, Peg3 promoter)
CCOC(=O)C1=C(NC(=S)NC(=O)c2ccccc2)c2ccccc2CC12CCCC2	Peg3 promoter 50 (no result: Mdm2 MdmX PPI)
CCN(CC)CCCNC(=O)c1c(O)c2ccccc2n(Cc2ccccc2)c1=O	Peg3 promoter 54 (no result: LGR2 inh)
COc1ccc(C#Cc2ccc([C@@H]3[C@@H](CO)N4CCCCN(C(=O)Cc5ccccc5)C[C@@H]34)cc2)cc1	none (no result: HSP90 refold inh, CF NFkB inh, Mdm2 MdmX PPI, KKLEB tox, Peg3 promoter)
COC(=O)C1=C(c2ccc(F)cc2OCc2ccccc2)C[C@@H]2CC[C@H]1N2C(=O)NCCOc1ccccc1	none (no result: HSP90 refold inh)
O=[N+]([O-])/C=C/c1c(Cl)cccc1Cl	CF NFkB inh 57, Peg3 promoter 92 (no result: HSP90 refold inh, Mdm2 MdmX PPI)
CC(=O)OC(C)(C)/C=C/C(=O)[C@](C)(O)[C@H]1[C@H](O)C[C@@]2(C)[C@@H]3CC=C4[C@H](C[C@H](O)C(=O)C4(C)C)[C@]3(C)C(=O)C[C@]12C	CF NFkB inh 84, KKLEB tox -86, Peg3 promoter 103 (no result: LGR2 inh, Mdm2 MdmX PPI)
O=C(Cc1ccccc1)N1CC2(C1)[C@H](c1ccccc1)[C@@H](CO)N2Cc1cccc(Cl)c1	none (no result: HSP90 refold inh, CF NFkB inh, Mdm2 MdmX PPI, KKLEB tox, Peg3 promoter)
CC(=O)OC1CC(OC2C(O)CC(OC3C(O)CC(OC4CCC5(C)C(CCC6C5CCC5(C)C(C7=CC(=O)OC7)CCC65O)C4)OC3C)OC2C)OC(C)C1OC1OC(CO)C(O)C(O)C1O (centres undefined)	CF NFkB inh 82, LGR2 inh 86, KKLEB tox -58, Peg3 promoter 107 (no result: HSP90 refold inh, Mdm2 MdmX PPI)
Cc1[nH]nc2ccc(-c3cncc(OC[C@@H](N)Cc4c[nH]c5ccccc45)c3)cc12	CF NFkB inh 85, KKLEB tox -87, Peg3 promoter 100 (no result: HSP90 refold inh, LGR2 inh, Mdm2 MdmX PPI)
C[N+](C)(C)CC#CCOC(=O)Nc1cccc(Cl)c1	Peg3 promoter 84 (no result: HSP90 refold inh)
O=C(Nc1cccc(Cl)c1)N1C[C@H]2C[C@@H](C1)c1cccc(=O)n1C2	none
O=[N+]([O-])c1c(Cl)c(Cl)c(Cl)c(Cl)c1Cl	none (no result: HSP90 refold inh, Mdm2 MdmX PPI)
Cc1cccc(S(=O)(=O)N2[C@@H]3c4ccc(-c5ccncc5)c(=O)n4C[C@H]2[C@H](CO)[C@H]3C(=O)O)c1	none (no result: HSP90 refold inh, CF NFkB inh, Mdm2 MdmX PPI, KKLEB tox, Peg3 promoter)
CCOC(=O)[C@]12Cc3cc(C)ccc3[C@H]1N(C1CCCCC1)C(=O)c1cc(OC)ccc12	LGR2 inh 68 (no result: HSP90 refold inh, CF NFkB inh, Mdm2 MdmX PPI, KKLEB tox, Peg3 promoter)
Cc1ccccc1-c1ccc([C@H]2[C@@H](CO)N3CCCCN(C(=O)Cc4ccccn4)C[C@H]23)cc1	none (no result: HSP90 refold inh, CF NFkB inh, Mdm2 MdmX PPI, KKLEB tox, Peg3 promoter)
NC(=S)c1cn(C2OC(CO)C(O)C2O)c2ncnc(N)c12 (centres undefined)	CF NFkB inh 90, LGR2 inh 102, KKLEB tox -79, Peg3 promoter 107 (no result: Mdm2 MdmX PPI)
CC(=O)c1c(O)n(-c2cccc(Cl)c2)c(=O)[nH]c1=O (tested in a mixture with another compound)	none
CCOC(=O)[C@]12Cc3ccccc3[C@H]1N(C)C(=O)c1cc(OC)ccc12	none (no result: HSP90 refold inh, CF NFkB inh, Mdm2 MdmX PPI, KKLEB tox, Peg3 promoter)
CCc1cc(OC)c(CCN)cc1OC	none (no result: HSP90 refold inh, CF NFkB inh, Mdm2 MdmX PPI, KKLEB tox, Peg3 promoter)
COc1ccc(OC(=O)N(C)C[C@H]2OCc3ccccc3-c3c(n(C)c4ccccc34)C(=O)N([C@@H](C)CO)C[C@H]2C)cc1	none (no result: HSP90 refold inh, CF NFkB inh, Mdm2 MdmX PPI, KKLEB tox, Peg3 promoter)
CC=Cc1ccc2n(c1=O)C[C@@H]1[C@@H](CO)[C@H](C(=O)OC)[C@H]2N1C(=O)CC1CC1 (mixture of isomers)	none (no result: HSP90 refold inh, CF NFkB inh, Mdm2 MdmX PPI, KKLEB tox, Peg3 promoter)
CC12CC[C@H]3[C@@H](CCC4(O)C[C@H](O)CCC34/C=N/NC(=O)c3ccccc3O)C1(O)CCC2C1=CC(=O)OC1 (some centres undefined)	Peg3 promoter 81
O=C(O)[C@@H]1[C@@H](CO)[C@@H]2Cn3c(ccc(-c4ccncc4)c3=O)[C@H]1N2S(=O)(=O)c1ccccc1F	none (no result: HSP90 refold inh, CF NFkB inh, Mdm2 MdmX PPI, KKLEB tox, Peg3 promoter)
COc1ccc(CC2NCC(O)C2OC(C)=O)cc1 (centres undefined)	CF NFkB inh 80, Peg3 promoter 108 (no result: HSP90 refold inh, LGR2 inh, Mdm2 MdmX PPI)
COc1cc(C=C2C(=O)NC(=O)NC2=O)ccc1OCc1ccc([N+](=O)[O-])cc1	none (no result: Mdm2 MdmX PPI)
CCn1c(O)c(C=Nc2ccc(N3CCOCC3)cc2)c(=O)n(CC)c1=S	CF NFkB inh 57 (no result: LGR2 inh)
Nc1cc(Cl)c2nonc2c1[N+](=O)[O-]	CF NFkB inh 76, KKLEB tox -76, Peg3 promoter 107 (no result: Mdm2 MdmX PPI)
CN(CCc1ccccc1)Cc1c[nH]c2ccccc12	Peg3 promoter 69
COC(=O)[C@@H]1[C@@H](CO)[C@@H]2Cn3c(ccc(-c4ccncc4)c3=O)[C@H]1N2S(=O)(=O)c1ccccc1C	none (no result: HSP90 refold inh, CF NFkB inh, Mdm2 MdmX PPI, KKLEB tox, Peg3 promoter)
O=C(O)[C@H]1[C@H](CO)[C@H]2Cn3c(ccc(-c4ccccc4F)c3=O)[C@@H]1N2C(=O)Nc1ccccc1	none (no result: HSP90 refold inh, CF NFkB inh, Mdm2 MdmX PPI, KKLEB tox, Peg3 promoter)
COC1=C(C)C(=O)C2=C(C1=O)C(CO)N1C(C#N)C3CC4C(C1C2N1CCOC41)N3C (centres undefined)	CF NFkB inh 88, Peg3 promoter 95 (no result: HSP90 refold inh, Mdm2 MdmX PPI)
COc1ccc(-c2ccc3n(c2=O)C[C@@H]2[C@@H](CO)[C@H](C(=O)O)[C@H]3N2C(=O)c2ccccc2F)cc1	none (no result: HSP90 refold inh, CF NFkB inh, Mdm2 MdmX PPI, KKLEB tox, Peg3 promoter)
COC(=O)c1nc(-c2ccc3c(n2)C(=O)C(N)=C(OC)C3=O)c(N)c(-c2ccc(OC)c(OC)c2O)c1C	CF NFkB inh 89, Peg3 promoter 53
OC(Cn1c2ccccc2c2ccccc21)C[n+]1cccc2ccccc21 (centres undefined)	Peg3 promoter 59
CC(C)n1c(O)c(C2c3cc(Cl)ccc3Oc3[nH]c(=O)n(C(C)C)c(=O)c32)c(=O)[nH]c1=O (centres undefined)	CF NFkB inh 91, Peg3 promoter 115 (no result: LGR2 inh, Mdm2 MdmX PPI)
CCn1c(O)c(C=NCCN2CCOCC2)c(=O)n(CC)c1=S	CF NFkB inh 54
CC(=O)OC(C)(C)/C=C/C(=O)C(C)(O)C1C(O)CC2(C)C3CC=C4C(CC(O)C(=O)C4(C)C)C3(C)C(=O)CC12C (centres undefined)	CF NFkB inh 89, LGR2 inh 89, KKLEB tox -83, Peg3 promoter 97 (no result: HSP90 refold inh, Mdm2 MdmX PPI)
O=C(N/N=C/c1c(O)n(CCc2ccccc2)c(=O)[nH]c1=O)c1ccccc1O	none
COC(=O)[C@@H]1[C@@H](CO)[C@@H]2Cn3c(ccc(C4=CCCCC4)c3=O)[C@H]1N2CC1CCCC1	none (no result: HSP90 refold inh, CF NFkB inh, Mdm2 MdmX PPI, KKLEB tox, Peg3 promoter)
C[C@H]1CN([C@@H](C)CO)C(=O)c2c(c3ccccc3n2C)-c2ccccc2CO[C@@H]1CN(C)C(=O)Oc1ccccc1	none (no result: HSP90 refold inh, CF NFkB inh, Mdm2 MdmX PPI, KKLEB tox, Peg3 promoter)
